An excerpt weighted towards active compounds, which were near 11% of everything screened.
ALDH1A1 block – ALDH1A1 (human) enzyme inhibition; P00352; Purified ALDH1A1, NADH fluorescence, propionaldehyde substrate; Potency, µM (titrated, usually from 75.3 µM), most hits filed as inhibitors; 7.3% of 220,000 active; AID 1030
HPGD block – HPGD (human) dehydrogenase inhibition; P15428; purified HPGD, NADH fluorescence kinetic, PGE2 substrate; Potency, µM, most hits filed as inhibitors; 4.3% of 150,000 active; AID 894
Target sequence (P15428 whole entry, looked up): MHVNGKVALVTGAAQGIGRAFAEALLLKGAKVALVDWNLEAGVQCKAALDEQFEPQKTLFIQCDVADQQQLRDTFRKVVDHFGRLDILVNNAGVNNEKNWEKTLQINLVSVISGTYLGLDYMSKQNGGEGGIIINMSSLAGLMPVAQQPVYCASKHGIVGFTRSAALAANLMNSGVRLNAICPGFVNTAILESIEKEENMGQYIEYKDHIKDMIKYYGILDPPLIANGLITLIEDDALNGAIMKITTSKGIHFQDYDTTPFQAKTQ
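20 nM HPGD preincubated 15 min at room temperature with compound in 50 mM Tris-HCl pH 8, 0.01% Tween 20. Started with 1 mM NAD+ and 30 uM prostaglandin E2; NADH fluorescence (360/450 nm) read 5 times over 30-s intervals, last minus first.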
IMPase cell inh – cell-permeable inhibitors of inositol monophosphatase (IMPase); P97697; CHO-M1 cells, IP1 accumulation, HTRF TR-FRET ratio; inhibition (IP1 accumulation), % at 46.1 µM; 120,000 tested, under 10 active; active means well fitted curve in the direction sought with a large enough effect in the signal ratio, not every such curve was filed as active; inconclusive means small, poorly fitted or top-dose-only effect, or a change in a side signal; inactive means no such curve, though single readings can be large or run the other way; the % refers to the signal ratio;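 further: cells stimulated with carbachol in lithium chloride buffer; higher means more IMPase inhibition seen as more IP1 and lower FRET ratio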
Target sequence (P97697 whole entry, looked up): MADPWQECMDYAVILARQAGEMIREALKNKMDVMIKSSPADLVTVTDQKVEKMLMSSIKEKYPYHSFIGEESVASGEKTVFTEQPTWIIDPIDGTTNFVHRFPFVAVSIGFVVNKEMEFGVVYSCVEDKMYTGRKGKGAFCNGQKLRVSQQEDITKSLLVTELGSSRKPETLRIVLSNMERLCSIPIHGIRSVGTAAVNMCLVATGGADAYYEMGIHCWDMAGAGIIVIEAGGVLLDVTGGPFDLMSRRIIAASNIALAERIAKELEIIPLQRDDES
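The IP-One HTRF competitive assay in carbachol-stimulated CHO-M1 cells quantifies cellular IP1. Compounds spanned up to 46 uM final, and activity is expressed as AC50 from concentration-response fits of the ratio and donor data.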
PNC inhibitor – blocks assembly of the perinucleolar compartment; PC3M PTB-GFP, PNC prevalence imaging, 16 h; active compounds read low; activity change (PNC), negative = inhibition, % at 10 µM; AID 2417; 3.1% of 140,000 active;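 active means readout at or below -70, meaning at least 70% loss of cells showing the perinucleolar compartment, a nuclear body marking cancer cells; inconclusive means readout between -30 and a set limit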
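Compounds are pinned in duplicate onto adhered PC3M cells stably expressing GFP-tagged PTB and incubated 16 h at 37 C. Cells are then fixed, nuclei stained with Hoechst, and PNC-positive cells counted.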
IMPase Li cell – membrane-permeable IMPase blocker, potentiated with lithium; AID 1457; CHO-M1 cells, IP1 TR-FRET (IP-One), carbachol + lithium; Potency, µM (top dose mostly 59.4 µM), actives largely listed as inhibitors; 0.35% of 210,000 active; active means well fitted inhibition curve with a large enough effect; inconclusive means small, poorly fitted or top-dose-only effect; inactive means no such curve, though single readings can be large or run the other way;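 further: IP1 builds up when IMPase is blocked and the TR-FRET signal falls; nearly all actives have a fitted effect of over 50% in size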
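Lithium-sensitised IP1 accumulation assay; M1-expressing CHO cells treated 30 min at 37C with compound. Competitive antibody detection by time-resolved FRET followed a 10 min room-temperature lysis step.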
Large screens that a line does not name were inactive. Unless noted, the call rests on the fitted dose curve; in most records, active means well fitted inhibition curve with a large enough effect (not every such curve was filed as active); inconclusive means small, poorly fitted or top-dose-only effect, or another doubt; inactive means no such curve, though single readings can be large or run the other way.

CCN1CCN(CCCNc2ncnc3nc[nH]c23)CC1	PNC inhibitor inconclusive
COc1ccc(Cn2c(-c3ccc(OC)cc3)nc3c(c(=O)c4ccccc4n3C)c2=O)cc1	ALDH1A1 block 0.282µM, IMPase cell inh inconclusive
COc1ccc(CN2CCN(C(=O)c3cccs3)CC2)c(OC)c1OC	ALDH1A1 block 18µM
Cc1ccc(CNS(=O)(=O)c2ccc(C(C)(C)C)cc2)n1C	ALDH1A1 block 8.9µM
COc1ccccc1-c1nn2c(-c3ccccc3Cl)nnc2s1	none
CCCC(=O)c1ccc(N2CCC(C)CC2)c(F)c1	HPGD block 14µM (no result: IMPase cell inh)
O=C(CSc1ccc(-c2cccc([N+](=O)[O-])c2)nn1)NC1CCCC1	none (no result: HPGD block, IMPase cell inh, PNC inhibitor)
COc1ccc(Cn2nnnc2C(c2ccc(F)cc2)N2CCN(C3CCCC3)CC2)cc1 (configuration not stated)	ALDH1A1 block inconclusive
COCCn1c(SCC(=O)c2ccc(F)cc2)nnc1C(C)C	ALDH1A1 block 12.6µM, PNC inhibitor inconclusive
Cc1cc(C)cc(-n2c(C)cc(/C=N/NC(=O)c3cccc([N+](=O)[O-])c3C)c2C)c1	ALDH1A1 block inconclusive
COc1ccc(Cn2c(-c3ccc(C)cc3)nc3c(c(=O)c4ccccc4n3C)c2=O)cc1	ALDH1A1 block inconclusive (no result: IMPase cell inh)
CNc1ncncc1-c1ccccc1OC	ALDH1A1 block inconclusive (no result: IMPase cell inh, PNC inhibitor)
O=c1c(CCc2ccccc2)nc2cnc(N3CCNCC3)nc2n1Cc1ccc(F)cc1	ALDH1A1 block inconclusive, HPGD block inconclusive (no result: IMPase cell inh, PNC inhibitor)
O=C1/C(=C\c2ccc(-c3ccccc3[N+](=O)[O-])o2)C(c2ccccc2)=NN1c1ccccc1	HPGD block inconclusive, PNC inhibitor -85.9
Brc1ccccc1-c1nnc2sc(Cc3ccccc3)nn12	HPGD block 16µM
O=C1/C(=C/c2ccc(O)c(O)c2)SC(=S)N1Nc1ccccc1	ALDH1A1 block inconclusive (no result: HPGD block, IMPase cell inh, PNC inhibitor)
O=C(Nc1cc(-c2ccccc2)[nH]n1)c1ccc(Cl)cc1	none (no result: HPGD block, IMPase cell inh, PNC inhibitor, IMPase Li cell)
Cn1c(=O)c2c(SCc3cccnc3)nc(CC(C)(C)C)nc2n(C)c1=O	ALDH1A1 block 0.89µM, PNC inhibitor inconclusive
O=C(NCC1CCCO1)c1ccccc1-c1nc(-c2ccc(Cl)cc2)no1 (configuration not stated)	none
Cc1cc(C)nc(NN2C(=O)/C(=C/c3ccccc3)SC2=S)n1	ALDH1A1 block inconclusive, HPGD block 35µM
COc1cccc(Nc2nc3ccc(C)cc3nc2-n2nc(C)cc2C)c1	none (no result: ALDH1A1 block, HPGD block, PNC inhibitor, IMPase Li cell)
O=c1cc(CO)oc(C(Nc2ccccn2)c2ccc(F)cc2)c1O (configuration not stated)	ALDH1A1 block 8.9µM, PNC inhibitor inconclusive
CSC1(SC2=NCCN2)SC2(NCCN2)S1	ALDH1A1 block 0.0891µM (no result: IMPase cell inh, PNC inhibitor)
CNC(=S)N1CCc2ccccc2C1	PNC inhibitor inconclusive (no result: IMPase cell inh)
Cc1ccccc1-c1ncc(CN2CCC(CO)(CCCc3ccccc3)CC2)cn1	ALDH1A1 block inconclusive (no result: HPGD block, IMPase cell inh, PNC inhibitor)
COc1ccc2c(c1)O[C@@H](c1ccc3c(c1)OCO3)[C@H](OC(=O)NCc1ccc3c(c1)OCO3)C2=O	none (no result: IMPase cell inh, PNC inhibitor)
Cn1ncc(C(N)=O)c1NC(=S)NC(=O)c1ccc(Br)o1	ALDH1A1 block 7.9µM (no result: HPGD block, IMPase cell inh, PNC inhibitor)
Cc1nc2nc(-c3cccnc3)[nH]n2c(=O)c1C	ALDH1A1 block 17.8µM
COCCn1c(N)c(C(=O)NS(=O)(=O)c2ccc(C)cc2)c(=O)[nH]c1=O	ALDH1A1 block 16µM (no result: HPGD block, IMPase cell inh, PNC inhibitor)
O=C(C1CCN(S(=O)(=O)N2CCCCC2)CC1)N1CCCCC1	ALDH1A1 block inconclusive, HPGD block 20µM (no result: IMPase cell inh)
O=S(=O)(Nc1ccc2c(c1)OCCO2)c1ccc2oc3ccccc3c2c1	ALDH1A1 block inconclusive, HPGD block 28µM
CC(Oc1ccccc1)C(=O)Nc1ccccc1O (configuration not stated)	HPGD block 7.1µM
Cc1nn(CCc2n[nH]c(=S)n2C2CCCCC2)c(C)c1Br	ALDH1A1 block 20µM, HPGD block 25.1µM
Cc1nc(-c2ccccc2)sc1C(=O)/C=C/c1ccc(Cl)cc1	ALDH1A1 block 3.2µM
O=C(/C=C/c1cccs1)c1ccc(N2CCOCC2)cc1	none (no result: HPGD block, IMPase cell inh, PNC inhibitor)

Screening data (PubChem BioAssay)
